Measurements published in the supplement of paper PMC6124720.
Counter-ions that a name gives are not always drawn. A number with no mark means an inactive call.

The molecules below were run on Pseudogymnoascus destructans 20631-21 (assay: growth activity index (DuctApe, 0 = no growth, 9 = maximal growth) (index 0-9); higher = more fungal growth (less inhibition), active = 0 or less; extreme values may be limits of the assay). Settings: concentration level (1-4, increasing; Biolog proprietary): 4; temperature: 13 °C; YPD.
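Also: biolog Phenotype Microarray plates PM21–25, OD595 followed daily over 11 days, growth curves converted to index, mean of two independent experiments.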

SMILES	growth activity index
C[C@H]1c2cccc(O)c2C(=O)C2=C(O)[C@]3(O)C(=O)C(C(N)=O)=C(O)[C@@H](N(C)C)[C@@H]3[C@@H](O)[C@@H]21 [Doxycycline] (Biolog plate: PM23)	6
CO/N=C(\C(=O)N[C@@H]1C(=O)N2C(C(=O)O)=C(CSc3nc(=O)c(O)nn3C)CS[C@H]12)c1csc(N)n1 [Ceftriaxone] (Biolog plate: PM22)	0 (active)
On1ccccc1=S [1-Hydroxypyridine-2-thione (pyrithione)] (Biolog plate: PM21)	2.25
NCCSCC(N)C(=O)O (stereo not given) [Thialysine] (Biolog plate: PM24)	5
C=C(CC[C@]12O[C@H](C(=O)O)[C@@](O)(C(=O)O)[C@](C(=O)O)(O1)[C@H](OC(=O)/C=C/[C@@H](C)C[C@@H](C)CC)[C@H]2O)[C@@H](OC(C)=O)[C@H](C)Cc1ccccc1 [Zaragozic acid A] (Biolog plate: PM24)	0 (active)
NCC(=O)NO [Glycine hydroxamate] (Biolog plate: PM22)	0 (active)
N=C(N)N [Guanidine hydrochloride] (Biolog plate: PM21)	0.25
O=S(=O)([O-])[O-].[Cu+2] [Copper (II) sulfate] (Biolog plate: PM21)	6
[Cl-].[Cl-].[Zn+2] [Zinc chloride] (Biolog plate: PM21)	6.25
[I-].[K+] [Potassium iodide] (Biolog plate: PM22)	0 (active)
